PubChem BioAssay (NCI)
About 83,000 compounds went through this panel and 20% of them were active in at least one assay; those are over-represented in the sample as a whole.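 Single-dose data. Exposure time 48 hours. Values below 10 considered active.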 Activity calls are given as the source filed them.

Key:
Assay in all cases: NCI-60 one-dose screen, 48 h (100 = growth as untreated, 0 = no growth, -100 = all killed)
Details in all cases: 10 µM unless noted
HCT-15 colon = system: HCT-15 colon
HT29 colon = system: HT29 colon
SNB-75 CNS = system: SNB-75 CNS
SNB-19 CNS = system: SNB-19 CNS
PC-3 prostate = system: PC-3 prostate
SK-MEL-5 melanoma = system: SK-MEL-5 melanoma
UACC-62 melanoma = system: UACC-62 melanoma
LOX IMVI melanoma = system: LOX IMVI melanoma
SK-MEL-28 melanoma = system: SK-MEL-28 melanoma

Measured: growth

CC(=O)O[C@@H]1[C@@H](OC(C)=O)[C@H](OC(C)=O)CO[C@H]1Nc1cccc2ccccc12
inactive: HCT-15 colon 94% | HT29 colon 84.2% | SNB-75 CNS 93.9% | SNB-19 CNS 105% | PC-3 prostate 90.8% | SK-MEL-5 melanoma 103% | UACC-62 melanoma 97.2% | LOX IMVI melanoma 88.8% | SK-MEL-28 melanoma 110%

OC[C@@H](O)C(O[C@@H]1O[C@H](CO)[C@H](O)[C@H](O)[C@H]1O)[C@H](O)[C@@H](O)CO (some centres undefined)
inactive: HCT-15 colon 98.2% | HT29 colon 103% | SNB-75 CNS 98.6% | SNB-19 CNS 107% | PC-3 prostate 86.6% | SK-MEL-5 melanoma 106% | LOX IMVI melanoma 98.8% | SK-MEL-28 melanoma 110%

COc1ccc(-c2nnc(NC(=O)CN3CCN(c4cc5c(cc4F)c(=O)c(C(=O)O)cn5C4CC4)CC3)s2)cc1OC
inactive: HCT-15 colon 103% | HT29 colon 95.8% | SNB-75 CNS 90.8% | SNB-19 CNS 96.2% | PC-3 prostate 95.6% | SK-MEL-5 melanoma 99.1% | UACC-62 melanoma 91.9% | LOX IMVI melanoma 74.3% | SK-MEL-28 melanoma 107%

COc1ccc(C(=O)NC(=O)Nc2ccc3c(c2)NC(=O)/C3=C\c2[nH]c(C)c(C(=O)O)c2C)cc1
inactive: HCT-15 colon 93.5% | HT29 colon 45.1% | SNB-75 CNS 73.7% | SNB-19 CNS 80.3% | PC-3 prostate 86.1% | SK-MEL-5 melanoma 87.1% | UACC-62 melanoma 91.3% | LOX IMVI melanoma 82.5% | SK-MEL-28 melanoma 102%

Cc1ccc(Cn2cc(COc3ccc4c5ccnc(C)c5n(CCCc5ccccc5)c4c3)nn2)cc1
inactive: HCT-15 colon 86.2% | HT29 colon 71.8% | SNB-75 CNS 97.6% | SNB-19 CNS 99.4% | PC-3 prostate 81.4% | SK-MEL-5 melanoma 80.4% | UACC-62 melanoma 95% | LOX IMVI melanoma 91.1% | SK-MEL-28 melanoma 104%
